Only some compounds are listed: those with a hit (about 2.2% of all), similar ones and a draw of the others.
TrxR1 substrate: rat thioredoxin reductase 1 substrate activity; O89049; purified TrxR1 substrate turnover, NADPH consumption readout; Potency, µM (top dose mostly 114 µM), for the others: at the highest dose activity change, negative = substrate turnover; 390,000 compounds, 0.01% hits; AID 588456; also: potency is read from the fitted curve at half-maximal effect; % is scaled to controls: 0 for no effect and ±100 for the full control effect; nearly all actives have a fitted effect of over 50% in size
Target sequence (O89049 whole entry, looked up): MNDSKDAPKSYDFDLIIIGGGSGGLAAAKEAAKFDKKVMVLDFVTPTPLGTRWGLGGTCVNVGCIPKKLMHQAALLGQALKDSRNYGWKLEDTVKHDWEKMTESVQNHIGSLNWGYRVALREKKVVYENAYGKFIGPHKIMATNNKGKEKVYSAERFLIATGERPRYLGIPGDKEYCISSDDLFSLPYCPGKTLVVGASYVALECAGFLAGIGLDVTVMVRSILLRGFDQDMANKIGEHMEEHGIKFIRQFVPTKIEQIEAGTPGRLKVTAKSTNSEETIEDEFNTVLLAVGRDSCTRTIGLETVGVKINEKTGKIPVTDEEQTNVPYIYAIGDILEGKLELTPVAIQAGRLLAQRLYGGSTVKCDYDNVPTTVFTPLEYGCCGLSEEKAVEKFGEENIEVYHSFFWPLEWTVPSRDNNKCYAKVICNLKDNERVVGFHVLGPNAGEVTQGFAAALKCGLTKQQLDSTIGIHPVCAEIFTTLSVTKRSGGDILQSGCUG
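Rat TrxR1, dispensed at 90 nM, was prereduced with 400 uM NADPH (final) for 5 min at ~22 deg C, then incubated with compound 15 min before 400 uM selenite. A first-read NADPH fluorescence drop versus no-compound background flagged substrates.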
BRCA1 expr up: increases BRCA1 expression. 380,000 compounds, 1.1% hits. AID 624202. MCF7-BRCA1-FFLuc reporter, luminescence, 48 h; response scale: scaled: vehicle 0%, 10 µM genistein 100%. Potency, µM (highest dose often 46.1 µM), for inactives: at the top dose activation, usual class: activators; also: potency is read from the fitted curve at half-maximal effect; nearly all actives have a fitted effect of over 80% in size
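MCF7 cells carrying a BRCA1-firefly luciferase reporter (2000 cells/well, phenol-red free MEM) were attached for 2 h at 37 °C, then given compounds for 48 h. Luminescence was read 15 min after luciferase reagent; activity normalized to genistein (10 microM) and DMSO.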
Giardia killer: kills Giardia lamblia. Giardia lamblia trophozoite viability. activity change, % at 7.66 µM, hits read low. 340,000 compounds, 0.15% hits. AID 540267; in the data active = activity change below about -80%; inconclusive = between about -30% and that limit;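 also: parasites exposed to compound for two days anaerobically before the ATP read; % is scaled to controls: 0 for no effect and ±100 for the full control effect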
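Viability, read as ATP luminescence: trophozoites at 100 cells/well, compound added, 48 hrs anaerobic at 37 deg C, then 15-30 min room-temperature development before reading.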
IDH1 R132H inh: inhibitors of human mutant IDH1 R132H; IDH1-R132H enzyme, NADPH consumption, diaphorase/resazurin fluorescence; Potency, µM (highest dose often 76.6 µM), for inactives: at the top dose activity change, negative = inhibition, most hits filed as inhibitors; 390,000 compounds, 0.093% hits; AID 602179; also: potency is read from the fitted curve at half-maximal effect; % is scaled to controls: 0 for no effect and ±100 for the full control effect; nearly all actives have a fitted effect of over 65% in size
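IDH1-R132H (0.5 ug/mL dispensed) in pH 7.5 Tris buffer was preincubated 30 min with compound, then given a substrate mix of 0.016 mM NADPH and 2 mM alpha-KG for 80 min at room temperature; remaining NADPH was read by diaphorase/resazurin fluorescence.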
rTrxR1 inhibitor: rat TrxR1 inhibition; Potency, µM (titrated, usually from 114 µM), for inactives: at the top dose activity change, negative = inhibition, hits mostly inhibitors; AID 588453; 390,000 compounds, 1% hits; recombinant rTrxR1, NADPH fluorescence consumption, selenite substrate; O89049; also: potency is read from the fitted curve at half-maximal effect; % is scaled to controls: 0 for no effect and ±100 for the full control effect; nearly all actives have a fitted effect of over 65% in size
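Rat TrxR1 (90 nM in the dispensed reagent) was pre-reduced with 400 uM NADPH for 5 min at room temperature, then incubated with compound for 15 min. After 400 uM selenite was added, NADPH fluorescence (Ex 340/Em 450 nm) was followed for 8 min.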
IL2 activator: IL-2 activation. 360,000 compounds, 0.065% hits. AID 652025. activation, % (series mostly up to about 46 µM). IL-2 activation reporter assay, cell-based qHTS; stimulated with anti-CD3/CD4/CD28 beads; in transgenic mouse T cells; in the data active = activation above about 50%; inconclusive = mostly about 30% to 49%; also: 0% is about no effect
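Quantitative HTS in unstimulated transgenic mouse T cells, with memory T cells as non-tolerant control and PMA/ionomycin as tolerance-bypass control. Compound pretreatment lasted 60 minutes before 18 h bead stimulation; EGFP/DsRed fluorescence read.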
Numbers without * were called inactive; ? = inconclusive; · = no result given; [ ] = remark or other dose. Unless noted, calls follow the shape of the dose curve; as a rule, active = well fitted curve in the direction sought with a large enough effect; inconclusive = small, poorly fitted or top-dose-only effect, or another doubt; inactive = no such curve, though single readings can be large; an effect the other way counts as inactive or inconclusive.

SMILES	TrxR1 substrate	BRCA1 expr up	Giardia killer	IDH1 R132H inh	rTrxR1 inhibitor	IL2 activator
CN(C)c1ncc(C2=C(Cl)C(=O)C(N3CCCC3)=C(Cl)C2=O)s1	1%	-31%	-6	19%	2.5µM*	-2
COc1ccc(C(CNC(=O)c2ccc(-c3cccc(C(F)(F)F)c3)o2)N2CCOCC2)cc1 (stereo not given)	-9%	-16%	1	3%	-11%	0
CC(=O)n1nc(-c2ccc(C)cc2)nc1NCc1ccc(F)cc1	-5%[57.1 µM]	3.2µM*	-2	0%	7%[57.1 µM]	0
COc1cccc(OCc2cc(C(=O)N(C)C3CCCCC3)no2)c1	·	11µM*	·	-1%	·	-1
Cn1c([N+](=O)[O-])cnc1COC(N)=O	-5%	5%	-90*	-4%	18%	1
CCc1nnc(NC(=O)C23CC4CC(CC(C4)C2)C3)s1	-1%	11µM*	7	3%	21%	-2
O=C(Nc1ccc2c(c1)OCO2)c1ccc2sc([C@@H]3O[C@H](CO)[C@H](O)[C@H](O)[C@H]3O)nc2c1	·	5%	·	·	·	0
COc1cc(CN2c3ccc(Br)cc3C(=O)CS2(=O)=O)cc(OC)c1	-5%	·	·	·	?	·
O=C(NC1CC(=O)N(c2cccc(F)c2)C1)c1ccc(S(=O)(=O)N2CCCC2)cc1 (stereo not given)	2%[57.1 µM]	·	·	0%	18%[57.1 µM]	·
O=C(N=c1ccn(-c2nc3ccccc3nc2NS(=O)(=O)c2ccc(Cl)cc2)cc1)c1cccs1	1%	1%	13	-3%	20%	244*
CSc1ncc(Cl)c(C(=O)Nc2ccccc2C)n1	10%[57.1 µM]	4%	-3	-5%	8%[57.1 µM]	2
Cc1cc(C)cc(NC(=O)CCN2C(=O)c3ccccc3Sc3ncccc32)c1	-12%	·	·	-12%	25µM*	·
CC1CC(C)CN(CC(=O)Nc2ccc3c(c2)OCCO3)C1 (stereo not given)	14%	13µM*	16	1%	34%	-1
O=C(CSc1nnc(CNc2cccc(C(F)(F)F)c2)n1Cc1ccco1)NCc1ccco1	11%[57.1 µM]	3%	-4	0%	16µM*	0
Cc1nc2nc(SCc3ccc(F)cc3Cl)nn2c(C)c1Cc1ccccc1	5%[57.1 µM]	·	·	-3%	21%[57.1 µM]	·
N#C/C(=C(\O)c1ccco1)c1ccccn1	9%[57.1 µM]	?	-8	1%	9%[57.1 µM]	0
N/C(=N\OC(=O)COc1ccc(Cl)cc1Cl)c1ccncc1	3%	1.1µM*	-3	0%	30%	0
CCOC(=O)c1sc(NC(=O)c2cc3nc(-c4ccc(Br)cc4)cc(C(F)(F)F)n3n2)c(C(=O)OCC)c1C	4%[57.1 µM]	·	·	5%	1%[57.1 µM]	·
N=C1N(c2ccccc2)C(=S)C(=Nc2ccccc2)N1c1ccccc1	4%[11.4 µM]	-12%	6	2%	10%[11.4 µM]	-4
CN1CCN(Cc2c(O)ccc3cc(Br)ccc23)CC1	-5%	3%	2	-8%	35µM*	-2
COc1ccc(C(=O)Nc2cc3c4c(c2)CC(=O)N4CCC3)c(OC)c1	3%	4µM*	6	16%	11%	-1
Cc1ccccc1NC(=O)c1cc(-c2ccco2)nc2ccccc12	43%	14%	-27	6%	-48%	-6
CN1C2=CC=CC=CC2=[N+](C)C12C=CC(=[N+]([O-])[O-])C=C2[N+](=O)[O-] (stereo not given)	-18%[57.1 µM]	-24%	?	11%	?	0
Cc1ccc(C(CC(=O)N2CCOCC2)c2ccco2)cc1 (stereo not given)	2%	2%	12	4%	45µM*	3
Cc1ccc(-c2nn(-c3ccccc3)cc2C=C2C(=O)CC(C)(C)CC2=O)cc1	-7%	6.3µM*	-6	-2%	22µM*	0
COc1cccc(NC(=O)/C(C#N)=C/c2c(C)n(Cc3ccc(Cl)cc3)c3ccccc23)c1	-7%	·	·	-7%	-6%	·
COc1ccc(-n2nc3c(c2NC(=O)CCl)CSC3)cc1	16%	-16%	-1	13%	14µM*	-5
COc1nc(-c2ccccc2)ccc1-c1noc(-c2ccccc2)n1	11%	6.3µM*	0	-1%	-8%	0
